Measured potencies and affinities stand elsewhere. A number with no mark means an inactive call.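 How the source made its calls: active means cell-killing compounds whose fitted half-effect concentration is at most twice their highest valid dose; inconclusive means flat curve with 30 to 70% signal loss, or poor fit; inactive means the rest.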
assay: cytotoxicity in A549 cells, dose response, cytotoxicity control, cell-based, CellTiter-Glo luminescence, cherry-pick (AID 743484); settings: A549 viability, CellTiter-Glo ATP luminescence, 72 h; series mostly up to 26 µM; activity change, negative = cytotoxicity: at the top concentration

Row | SMILES | activity change, negative = cytotoxicity
1 | COc1ccc(Nc2oc(-c3ccco3)nc2S(=O)(=O)c2ccc(F)cc2)cc1 | 9.83 unspecified
2 | COc1ccc(-n2cc(-c3ccccc3)c3c(N4CCOCC4)ncnc32)cc1 | 19.9 unspecified
3 | O=C(O)c1cc([N+](=O)[O-])ccc1NCc1ccccc1 | 10.3 unspecified
4 | CCOC(=O)c1c(NC(=O)Cc2cccs2)sc(C)c1C | 12 unspecified
5 | COc1ccc(Cn2c(-c3ccc(Cl)cc3)c[n+]3ccccc23)cc1 | -1.67 unspecified
6 | CCn1c(-c2cc(-c3ccc(OC(C)C)cc3)nc3ccccc23)n[nH]c1=S | 10.4 unspecified
7 | Cc1ccc(S(=O)(=O)N2CC[C@H]3[C@H](CO)Nc4ccc(Br)cc4[C@H]32)cc1 | -0.943 unspecified
8 | Cc1[nH]c(=S)sc1Cc1ccc(Cl)c(Cl)c1 | 19.8 unspecified
9 | Cc1cc(C)c(OCCNC(=O)c2ccccc2Sc2ccccc2C#N)c(C)c1 | -7.36 unspecified
10 | CCOc1ccccc1NC(=O)c1ccc2ccccc2c1 | 6.53 unspecified
11 | COC(=O)c1c(NC(=O)CCC(=O)O)sc(Cc2ccccc2)c1C | 4.37 unspecified
12 | COc1ccc2[nH]c3c(=O)n(CCCCC(=O)NCCC(C)C)c(=S)[nH]c3c2c1 | 32.3 unspecified
13 | CC[C@H]1OC(=O)[C@H](C)[C@@H](O[C@H]2C[C@@](C)(OC)[C@@H](O)[C@H](C)O2)[C@H](C)[C@@H](O[C@@H]2O[C@H](C)C[C@H](N(C)C)[C@H]2O)[C@](C)(O)C[C@@H](C)[C@@H]2N[C@@H](COCCOC)O[C@H]([C@H]2C)[C@]1(C)O | -8.75 unspecified
14 | Cc1ccc(C)c(NC(=O)CSc2nc3nc(-c4cccs4)cc(C(F)(F)F)c3c(=O)[nH]2)c1 | 28.3 unspecified
15 | Cc1noc(C)c1NC(=O)Nc1ccc2c(c1)C(=O)N([C@H](C)CO)C[C@@H](C)[C@@H](CN(C)C(=O)Nc1ccc3c(c1)OCO3)OCCCC[C@@H](C)O2 | 6.85 unspecified
16 | Cc1c(C(=O)O)sc2nc(CSc3ncc(C(F)(F)F)cc3Cl)[nH]c(=O)c12 | 10.5 unspecified
17 | COc1cccc(C(=O)Nc2cc(C)nn2-c2ccccc2)c1OC | -3.18 unspecified
18 | C[C@@H]1CCCCO[C@H](CN(C)C(=O)CCCN(C)C)[C@H](C)CN([C@@H](C)CO)C(=O)c2cc(NC(=O)Nc3cccc4ccccc34)ccc2O1 | 27.8 unspecified
19 | C[C@@H]1CCCCO[C@H](CN(C)CC2CC2)[C@H](C)CN([C@@H](C)CO)C(=O)c2cc(NC(=O)Nc3cccc4ccccc34)ccc2O1 | 0.732 unspecified

Source: PubChem BioAssay AID743484 (Broad Institute, 2014)
